FLuc modulator – qHTS profiling assay for firefly luciferase inhibitor/activator using purifed enzyme and Km concentrations of substrates (counterscreen for miR-21 project). Luciferin 4-monooxygenase (Photinus pyralis), P08659. purified FLuc, Km substrates, luminescence inhibition. Potency, µM (highest dose often 57.5 µM), inactives show at the highest dose activity change, negative = inhibition, usual class: inhibitors. 360,000 tested, 6.9% active. AID 588342, 2011;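 further: plate controls were vehicle for no effect and reference inhibitor for full effect; nearly all actives have a fitted effect of over 55% in size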
Target sequence (P08659 whole entry, looked up): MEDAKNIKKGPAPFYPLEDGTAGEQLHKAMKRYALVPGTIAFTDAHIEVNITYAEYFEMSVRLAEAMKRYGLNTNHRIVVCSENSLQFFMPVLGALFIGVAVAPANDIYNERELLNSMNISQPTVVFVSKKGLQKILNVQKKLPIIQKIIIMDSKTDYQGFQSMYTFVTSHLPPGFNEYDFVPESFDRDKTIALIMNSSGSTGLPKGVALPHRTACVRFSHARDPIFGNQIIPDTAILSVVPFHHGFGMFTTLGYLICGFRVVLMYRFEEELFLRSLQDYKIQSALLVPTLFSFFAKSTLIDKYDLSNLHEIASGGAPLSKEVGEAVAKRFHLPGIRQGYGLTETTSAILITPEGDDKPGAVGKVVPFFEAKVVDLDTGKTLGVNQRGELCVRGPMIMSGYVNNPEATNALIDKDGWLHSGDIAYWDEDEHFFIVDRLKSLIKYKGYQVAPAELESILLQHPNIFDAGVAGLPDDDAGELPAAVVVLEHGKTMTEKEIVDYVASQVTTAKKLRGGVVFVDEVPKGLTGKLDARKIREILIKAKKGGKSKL
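Biochemical qHTS of compounds, final roughly 60 µM downward over six points, against 10 nM purified firefly luciferase using Km concentrations of substrates (10 uM D-luciferin, 10 uM ATP) in Tris acetate pH 7.5 buffer; luminescence output.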
Rab9 promoter act – qHTS Assay for Rab9 Promoter Activators. Huh7 Rab9 promoter-luciferase reporter, luminescence, 24 h. Potency, µM (doses to about 9.22 µM), for the others: at the highest dose activation, negative = inhibition, hits mostly activators. 320,000 tested, 2.8% active; further: % of control where 0% means no effect; nearly all actives have a fitted effect of over 60% in size
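Cell-based reporter: Huh7 stable for Rab9 promoter-driven luciferase, plated in reduced-serum medium with 10% FBS at 1500 cells/well, compound-treated 24 h at 37 °C, luminescence read after 10 min reagent.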
ELG1 genotoxic – qHTS screen for small molecules that induce genotoxicity in human embryonic kidney (HEK293T) cells expressing luciferase-tagged ELG1; HEK293T ELG1-luciferase reporter, luminescence, 16 h; Potency, µM (top dose mostly 46 µM), without a hit: at the highest dose activity change, positive = activation, most hits filed as activators; 330,000 tested, 1.3% active; AID 504466, 2011; further: % of control where 0% means no effect; nearly all actives have a fitted effect of over 60% in size
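DMSO vehicle served as control against compound-treated ELG1-luciferase HEK293T cells; exposure lasted 16 hr at 37 °C and 5% CO2, followed by ONE-Glo luminescence detection after 30 min.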
NPC1 promoter act – qHTS Assay for NPC1 Promoter Activators; Huh7 NPC1 promoter luciferase reporter, 24 h; Potency, µM (titrated, usually from 9.22 µM), without a hit: top-dose activation, most hits filed as activators; 320,000 tested, 2.4% active; AID 485313, 2010; further: % of control where 0% means no effect; nearly all actives have a fitted effect of over 60% in size
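Huh7 reporter cells (NPC1 promoter driving luciferase) are dosed with compound for 24 h at 37 °C, 5% CO2; luciferase detection reagent is then added and luminescence measured after 10 min at ambient temperature.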
SMN2 splice up – qHTS Assay for Enhancers of SMN2 Splice Variant Expression; HEK293 SMN2-luciferase splicing reporter, luminescence, 30-36 h; Potency, µM (highest dose often 46.1 µM), without a hit: at the top dose activity change, positive = activation, actives largely listed as activators; 210,000 tested, 2.8% active; further: % of control where 0% means no effect; nearly all actives have a fitted effect of over 55% in size
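HEK293 cells carry an SMN2 […]–luciferase reporter in which exon 7 inclusion puts luciferase in frame. Cells were plated 10-12 h before compound addition, then incubated 30-36 h at 37C. ONE-Glo luminescence was read; sodium butyrate at 4.5 mM final served as control.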
An asterisk follows results filed as active; ? = inconclusive; nt = no result given; [ ] = another dose, or the depositor's remark. Most compounds without a hit are left out; they make up all but 7.4% or so of the library. The call rests on the fitted dose curve; in most records, active means well fitted curve in the direction sought with a large enough effect; inconclusive means small, poorly fitted or top-dose-only effect, or another doubt; inactive means no such curve, though single readings can be large; an effect the other way counts as inactive or inconclusive. Potency means the concentration at half of the fitted maximal effect.

SMILES	FLuc modulator	Rab9 promoter act	ELG1 genotoxic	NPC1 promoter act	SMN2 splice up
Cc1ccc2nc(NC(=O)CN3C(=O)C4CC=CCC4C3=O)sc2c1 (centres undefined)	11µM*	1%	1%	-5%	13%
CCN(CC)C(=O)CNC(=O)c1nn(-c2ccc(OC)c(Cl)c2)c(=O)c2ccccc12	?	3%	-2%	2%	nt
CCOC(=O)Cc1csc(NC(=O)c2cc(=O)c3ccccc3o2)n1	17µM*	13%	-3%	-2%	5%
CC(C)c1ccc(/C=C/C(=O)NCc2ccc(S(N)(=O)=O)cc2)cc1	13µM*	18%	1%	-2%	-31%
COc1ccc2c(c1)C(=O)[C@H](OC(=O)NS(=O)(=O)c1ccc(F)cc1)[C@@H](c1ccc(OC)c(Br)c1)O2	nt	nt	nt	nt	7%
Cc1ccc(N(C)C(=O)C2CCN(S(=O)(=O)c3c(C)noc3/C=C/c3c(C)cc(C)cc3C)CC2)cc1	-4%	nt	nt	nt	nt
Cc1ccc(C(=O)OCC(=O)NC(C)C2CC3CCC2C3)cc1N (centres undefined)	nt	nt	1%	nt	nt
O=C(OCCOc1ccccc1Cl)c1ccc(-n2cnnn2)cc1	21µM*	6%	4%	1%	1%
COc1ccc(-c2nn(-c3ccc(C)c(Cl)c3)c3c2cnc2cc(OC)c(OC)cc23)cc1	0%	nt	nt	nt	nt
Cc1c(/C=N/NC(=O)c2cc(=O)[nH]c(=O)[nH]2)c2ccccn2c1C(=O)c1ccccc1	24µM*	-2%	-2%	0%	-16%
Cc1sc2c(c1C)C(=O)NC(c1ccccc1F)N2 (centres undefined)	17µM*	?	?	27%	nt
COc1cc(SC)ccc1C(=O)Nc1ccc(C)cc1C	2.7µM*	3.5µM*	?	2.5µM*	13µM*
O=C1c2ccccc2C(=O)N1Cc1ccco1	0%	-14%	0%	-2%	22%
COc1ccc(NC(=O)CSc2c3c(nc4ccc(Cl)cc24)CCCC3)cc1Cl	-3%	nt	nt	nt	-4%
C[N+](C)(C)CCCSc1nc2ccccc2[nH]1	nt	nt	nt	nt	-13%[9.22 µM]
CN(C)c1ccc(/C=N/NC(=O)c2ccc3c(c2)OCCO3)cc1	4.8µM*	?	?	?	nt
COc1cccc(OCC(=O)Nc2c3c(nn2-c2ccc(F)cc2)CS(=O)(=O)C3)c1	5%	3%	-4%	-5%	nt
O=C(NCCc1ccccc1F)c1cccc2cccnc12	17µM*	1.8µM*	?	3.2µM*	nt
COc1ccc(Nc2ncnc3onc(-c4ccc(Cl)cc4)c23)cc1Cl	1%	nt	nt	nt	-17%
CC(=O)N/C(=C\c1ccccc1)C(=O)OCC(=O)N(CC(C)C)c1c(N)n(Cc2ccccc2)c(=O)[nH]c1=O	-2%	-2%	-4%	0%	nt
Cc1cc(C)c2oc(-c3cccc(NC(=O)c4ccc(F)cc4)c3)nc2c1	-14%	13%	2%	0%	-26%
Cc1cc(NC(=O)CCC(=O)N(CC(=O)NC2CCCC2)c2ccc(C(C)C)cc2)no1	1%	0%	-2%	-3%	nt
N#C/C(=C\c1cccs1)C(=O)Nc1nccs1	4.3µM*	2.8µM*	?	3.5µM*	?
Clc1ccccc1Nc1nnc(-c2ccncc2)s1	0.95µM*	0.45µM*	?	0.56µM*	3.2µM*
COc1ccc(-c2csc(-c3ccc(C(=O)O)cc3)n2)cc1	0.95µM*	0.13µM*	6%	0.32µM*	2µM*
SMILES	FLuc modulator	Rab9 promoter act	ELG1 genotoxic	NPC1 promoter act	SMN2 splice up
Cc1ccc(-n2cnnn2)cc1Cl	-4%	-1%	27%	-3%	-1%
CC(=O)Nc1ccc(NC(=O)c2ccc3c(c2)CCN3S(C)(=O)=O)cc1	-1%	-11%	-2%	-2%	nt
CC1(C(=O)OCC(=O)c2c[nH]c3ccccc23)CC1(Cl)Cl (centres undefined)	6.7µM*	3.2µM*	?	4µM*	?
CN(C)c1ccc(C(=O)/C=C/c2ccco2)cc1	0.38µM*	2.8µM*	?	3.2µM*	13µM*
O=C(CCCOc1ccc(Cl)cc1Cl)Nc1ccncc1	24µM*	0%	0%	-3%	-22%
COc1cc(/C=N/Nc2ccccc2[N+](=O)[O-])cc(OC)c1O	?	1%	?	2%	8%
CCCCC(=O)OCC(=O)Nc1ccc(C)c(F)c1	17µM*	-8%	2%	1%	-13%
CC(C)(C)c1ccc(Oc2ccc(NC(=O)C3CC=CCC3C(=O)O)cc2)cc1 (centres undefined)	27µM*	-8%	-1%	2%	16µM*
O=C(O)c1c2c(nc3ccccc13)/C(=C/c1ccc(OC(F)F)cc1)CCC2	12µM*	?	?	?	nt
COc1ccccc1-c1cc(C(=O)N2CCN(c3ccccc3)CC2)no1	?	-1%	-6%	0%	-5%
COc1ccc(CNC(=O)c2cc(Nc3ccccc3C)nc3ccccc23)cc1	?	nt	nt	nt	-3%
CSc1ccccc1NC(=O)CN(C)C(=O)Cc1c[nH]c2ccccc12	0%	1%	-4%	9%	nt
COc1ccccc1CCNC(=O)Cc1c(C)c2ccc(O)cc2oc1=O	-14%	nt	nt	nt	-6%
O=c1c(N2CCc3ccccc3C2)csc2ccccc12	9.5µM*	nt	nt	nt	nt
COc1ccc(CNc2nc(-c3cccnc3)nn2S(C)(=O)=O)cc1	-7%	0%	-3%	-2%	-2%
CCC(=O)Nc1cc(-c2nc3cc(C)cc(C)c3o2)ccc1C	1.7µM*	nt	nt	nt	11%
Cc1ccn2c(C(=O)CSc3ccccc3)c(C)nc2c1	?	15%	7%	16%	25µM*
COc1ccc(-c2nn(-c3ccccc3)cc2C(=O)Nc2ccc(C(=O)O)cc2)cc1OC	4.3µM*	16%	16%	18%	nt
CN(C)/N=C/c1ccc(OS(=O)(=O)c2ccccc2)cc1	21µM*	2.8µM*	8.2µM*	3.5µM*	nt
Cc1cc(O)c(/C=N/Nc2ccc(Cl)cc2)c(=O)o1	2.7µM*	15%	10%	20%	-21%
CCCn1ncc2c(Nc3ccc(C)c(C)c3)ncnc21	24µM*	?	?	3.5µM*	nt
CCOc1ccc(NC(=O)CN(C)C(=O)c2c(-c3c(F)cccc3Cl)noc2C)cc1OCC	-7%	5%	-4%	2%	nt
Cc1[nH]c(=O)c(C#N)c(C)c1CCC(=O)NCc1cccc(C(F)(F)F)c1	0%	-1%	0%	-4%	nt
O=C(Nc1cccnc1)c1ccc(CSc2ccccc2)cc1	-16%	24%	9%	2%	nt
COc1ccc(NC(=O)c2cccc(S(=O)(=O)Nc3ccc(Br)cc3)c2)cn1	1%	-12%	-4%	0%	-52%
